# PubChem BioAssay (NCI)
# This is part of a sample that, as a whole, favours compounds with a hit. Of some 79,000 tested, about 15% had one in any assay. A number with no mark means an inactive call. Active and inactive are the calls of the source. Rule as the data show it: active = growth inhibition above about 70%; inactive = the rest.
# Columns and labels:
# [1] = NCI Yeast Anticancer Drug Screen. Data for the rad52 strain (AID 147);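 also: 0% = growth of vehicle-treated control cultures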; conditions: S. cerevisiae rad52 mutant growth inhibition, hits give high values
# Procedure, shortened: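 Inhibition of yeast growth, referenced to vehicle controls, was the measured output for a strain with defective DNA damage repair.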
# [2] = NCI Yeast Anticancer Drug Screen. Data for the wt1 strain (AID 149);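 also: 0% = growth of vehicle-treated wt1 cultures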; conditions: S. cerevisiae wt1 strain (SPY 50644) growth inhibition, hits give high values
# Procedure, shortened: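 Compounds are added to wt1 yeast cultures. Growth is then measured. Inhibition is expressed relative to vehicle-treated controls.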
# [3] = NCI Yeast Anticancer Drug Screen. Data for the rad50EPP+ strain (AID 151);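 also: 0% = growth of vehicle-treated control cultures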; conditions: S. cerevisiae rad50 mutant strain, hits give high values
# Procedure, shortened: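 Genetically defined yeast (rad50EPP+, DNA damage repair alteration) is grown with compound, and inhibition of growth is expressed relative to vehicle-treated controls.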
# [4] = NCI Yeast Anticancer Drug Screen. Data for the mgt1 strain (AID 153); conditions: S. cerevisiae mgt1 mutant growth inhibition, hits give high values
# Procedure, shortened: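 In the mgt1 strain, test compounds were added and growth inhibition was determined relative to vehicle-treated controls.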
# [5] = NCI Yeast Anticancer Drug Screen. Data for the rad50 strain (AID 155);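 also: 0% = growth of vehicle-only cultures of the same strain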; conditions: S. cerevisiae rad50 strain growth inhibition, hits give high values
# Procedure, shortened: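 Inhibition values express reduced yeast growth in compound-treated cultures relative to vehicle-treated controls.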
# [6] = NCI Yeast Anticancer Drug Screen. Data for the mec2-1 strain (AID 157); conditions: S. cerevisiae mec2-1 strain, hits give high values
# Procedure, shortened: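 Each compound was tested on mec2-1 yeast, a strain altered in DNA damage repair or cell cycle control. Growth inhibition is reported relative to vehicle.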
# [7] = NCI Yeast Anticancer Drug Screen. Data for the rad14 strain (AID 159);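 also: 0% = growth of vehicle-treated control cultures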; conditions: S. cerevisiae rad14 strain growth inhibition, hits give high values
# Procedure, shortened: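 A mutant yeast strain defective in DNA damage repair is treated with compound; inhibition of its growth is scored against untreated, vehicle-exposed cultures.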
# [8] = NCI Yeast Anticancer Drug Screen. Data for the sgs1 mgt1 strain (AID 161);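 also: 0% = growth of cultures given vehicle only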; conditions: S. cerevisiae sgs1 mgt1 strain, hits give high values
# Procedure, shortened: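 Mutant yeast exposed to compound; growth scored against vehicle-only wells.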
# [9] = NCI Yeast Anticancer Drug Screen. Data for the CLN2oe strain (AID 163);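 also: 0% = growth of vehicle-only control cultures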; conditions: S. cerevisiae CLN2oe strain, hits give high values
# Procedure, shortened: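 First, the altered yeast strain was treated with each compound; second, its growth was measured; finally, inhibition was derived by comparison with vehicle controls.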
# [10] = NCI Yeast Anticancer Drug Screen. Data for the cln2 rad14 strain (AID 165);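 also: 0% = growth equal to vehicle treated cultures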; conditions: S. cerevisiae cln2 rad14 strain, hits give high values
# Procedure, shortened: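 Test compounds were added to cln2 rad14 yeast cultures; inhibition of growth was then determined by comparison with vehicle treatment.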
# [11] = NCI Yeast Anticancer Drug Screen. Data for the bub3 strain (AID 167); conditions: S. cerevisiae bub3 mutant strain, hits give high values
# Procedure, shortened: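 Steps: expose the mutant yeast strain to compound; grow alongside vehicle-treated cultures; measure growth; express inhibition against the vehicle cultures.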
# [12] = NCI Yeast Anticancer Drug Screen. Data for the wt2 strain (AID 169);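 also: 0% = growth of vehicle-treated yeast cultures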; conditions: S. cerevisiae wt2 strain growth inhibition, hits give high values
# Procedure, shortened: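 The panel's yeast strains carry defined changes in DNA repair or cell cycle genes. Each strain is grown with compound, and growth loss is scored relative to vehicle.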
# [13] = NCI Yeast Anticancer Drug Screen. Data for the mlh1 strain (AID 171);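 also: 0% = growth of vehicle-treated control cultures of the same strain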; conditions: S. cerevisiae mlh1 strain growth inhibition, hits give high values
# Procedure, shortened: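 Inhibition values reflect reduced yeast growth in the presence of compound, referenced to vehicle controls, using a strain chosen for its alteration in DNA repair or cell cycle control.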
# [14] = NCI Yeast Anticancer Drug Screen. Data for the sgs1 strain (AID 173);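 also: 0% = growth of vehicle-only control cultures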; conditions: S. cerevisiae sgs1 mutant, hits give high values
# Procedure, shortened: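 Vehicle-treated cultures served as reference for growth inhibition of a yeast strain altered in DNA damage repair or cell cycle control after compound exposure.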
# [15] = NCI Yeast Anticancer Drug Screen. Data for the mlh1 rad18 strain (AID 175); conditions: S. cerevisiae mlh1 rad18 strain growth inhibition, hits give high values
# Procedure, shortened: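 Inhibition values reflect reduced growth of mutant yeast versus vehicle-treated controls following compound exposure; the mutations affect DNA damage repair.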
# [16] = NCI Yeast Anticancer Drug Screen. Data for the rad18 strain (AID 177); conditions: S. cerevisiae rad18 mutant growth inhibition, hits give high values
# Procedure, shortened: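 Steps: expose repair-mutant yeast to compound; measure growth; express as inhibition relative to vehicle control.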
# [17] = at 5.0 µM (retest, dose inferred, filed as 0.5)
# [18] = at 50.0 µM (retest, dose inferred, filed as 5.0)
compound,measurement,setting,value
CC(=O)/C(=C\c1ccc(Cl)c(Cl)c1)C(=O)C(C)CN(C)C (stereo unspecified),growth inhibition,[1]; at 1.2 µM,19%
same,growth inhibition,[1]; at 3.7 µM,21%
same,growth inhibition,[1]; at 11.0 µM,33%
same,growth inhibition,[1]; at 33.0 µM,52%
same,growth inhibition,[1]; at 100.0 µM,91% (active)
same,growth inhibition,[2]; at 1.2 µM,-12%
same,growth inhibition,[2]; at 3.7 µM,-13%
same,growth inhibition,[2]; at 11.0 µM,-12%
same,growth inhibition,[2]; at 33.0 µM,10%
same,growth inhibition,[2]; at 100.0 µM,90% (active)
same,growth inhibition,[3]; at 1.2 µM,7%
same,growth inhibition,[3]; at 3.7 µM,7%
same,growth inhibition,[3]; at 11.0 µM,3%
same,growth inhibition,[3]; at 33.0 µM,37%
same,growth inhibition,[3]; at 100.0 µM,90% (active)
same,growth inhibition,[4]; at 1.2 µM,6%
same,growth inhibition,[4]; at 3.7 µM,-2%
same,growth inhibition,[4]; at 11.0 µM,10%
same,growth inhibition,[4]; at 33.0 µM,46%
same,growth inhibition,[4]; at 100.0 µM,93% (active)
same,growth inhibition,[5]; at 1.2 µM,26%
same,growth inhibition,[5]; at 3.7 µM,22%
same,growth inhibition,[5]; [17],14%
same,growth inhibition,[5]; at 11.0 µM,18%
same,growth inhibition,[5]; at 33.0 µM,62%
same,growth inhibition,[5]; [18],36%
same,growth inhibition,[5]; at 50.0 µM,64.4%
same,growth inhibition,[5]; at 100.0 µM,91% (active)
same,growth inhibition,[6]; at 1.2 µM,19%
same,growth inhibition,[6]; at 3.7 µM,29%
same,growth inhibition,[6]; [17],9%
same,growth inhibition,[6]; at 11.0 µM,38%
same,growth inhibition,[6]; at 33.0 µM,51%
same,growth inhibition,[6]; [18],76% (active)
same,growth inhibition,[6]; at 50.0 µM,87.5% (active)
same,growth inhibition,[6]; at 100.0 µM,93% (active)
same,growth inhibition,[7]; at 1.2 µM,-3%
same,growth inhibition,[7]; at 3.7 µM,2%
same,growth inhibition,[7]; at 11.0 µM,-8%
same,growth inhibition,[7]; at 33.0 µM,22%
same,growth inhibition,[7]; at 100.0 µM,92% (active)
same,growth inhibition,[8]; [17],-8%
same,growth inhibition,[8]; [18],97% (active)
same,growth inhibition,[8]; at 50.0 µM,85.7% (active)
same,growth inhibition,[9]; at 1.2 µM,8%
same,growth inhibition,[9]; at 3.7 µM,-2%
same,growth inhibition,[9]; at 11.0 µM,17%
same,growth inhibition,[9]; at 33.0 µM,44%
same,growth inhibition,[9]; at 100.0 µM,81% (active)
same,growth inhibition,[10]; [17],-1%
same,growth inhibition,[10]; [18],93% (active)
same,growth inhibition,[10]; at 50.0 µM,81.2% (active)
same,growth inhibition,[11]; at 1.2 µM,7%
same,growth inhibition,[11]; at 3.7 µM,-1%
same,growth inhibition,[11]; [17],12%
same,growth inhibition,[11]; at 11.0 µM,11%
same,growth inhibition,[11]; at 33.0 µM,53%
same,growth inhibition,[11]; [18],96% (active)
same,growth inhibition,[11]; at 50.0 µM,82.8% (active)
same,growth inhibition,[11]; at 100.0 µM,93% (active)
same,growth inhibition,[12]; at 1.2 µM,-12%
same,growth inhibition,[12]; at 3.7 µM,-6%
same,growth inhibition,[12]; at 11.0 µM,-1%
same,growth inhibition,[12]; at 33.0 µM,88% (active)
same,growth inhibition,[12]; at 100.0 µM,98% (active)
same,growth inhibition,[13]; at 1.2 µM,6%
same,growth inhibition,[13]; at 3.7 µM,-2%
same,growth inhibition,[13]; at 11.0 µM,10%
same,growth inhibition,[13]; at 33.0 µM,46%
same,growth inhibition,[13]; at 100.0 µM,93% (active)
same,growth inhibition,[14]; at 1.2 µM,40%
same,growth inhibition,[14]; at 3.7 µM,48%
same,growth inhibition,[14]; at 11.0 µM,64%
same,growth inhibition,[14]; at 33.0 µM,76% (active)
same,growth inhibition,[14]; at 100.0 µM,97% (active)
same,growth inhibition,[15]; [17],16%
same,growth inhibition,[15]; [18],97% (active)
same,growth inhibition,[15]; at 50.0 µM,90.3% (active)
same,growth inhibition,[16]; at 1.2 µM,26%
same,growth inhibition,[16]; at 3.7 µM,30%
same,growth inhibition,[16]; at 11.0 µM,55%
same,growth inhibition,[16]; at 33.0 µM,82% (active)
same,growth inhibition,[16]; at 100.0 µM,93% (active)
CC(=O)CCC1=C(C)C(=O)C(=O)C(C)=C1O,growth inhibition,[1]; at 1.2 µM,-2%
same,growth inhibition,[1]; at 3.7 µM,-3%
same,growth inhibition,[1]; at 11.0 µM,-4%
same,growth inhibition,[1]; at 33.0 µM,20%
same,growth inhibition,[1]; at 100.0 µM,91% (active)
same,growth inhibition,[2]; at 1.2 µM,-4%
same,growth inhibition,[2]; at 3.7 µM,-8%
same,growth inhibition,[2]; at 11.0 µM,-3%
same,growth inhibition,[2]; at 33.0 µM,7%
same,growth inhibition,[2]; at 100.0 µM,80% (active)
same,growth inhibition,[3]; at 1.2 µM,-2%
same,growth inhibition,[3]; at 3.7 µM,-1%
same,growth inhibition,[3]; at 11.0 µM,0%
same,growth inhibition,[3]; at 33.0 µM,7%
same,growth inhibition,[3]; at 100.0 µM,16%
same,growth inhibition,[4]; at 1.2 µM,-17%
same,growth inhibition,[4]; at 3.7 µM,0%
same,growth inhibition,[4]; at 11.0 µM,4%
same,growth inhibition,[4]; at 33.0 µM,8%
same,growth inhibition,[4]; at 100.0 µM,80% (active)
same,growth inhibition,[5]; at 1.2 µM,0%
same,growth inhibition,[5]; at 3.7 µM,9%
same,growth inhibition,[5]; [17],-6%
same,growth inhibition,[5]; at 11.0 µM,14%
same,growth inhibition,[5]; at 33.0 µM,34%
same,growth inhibition,[5]; [18],42%
same,growth inhibition,[5]; at 50.0 µM,7.5%
same,growth inhibition,[5]; at 100.0 µM,89% (active)
same,growth inhibition,[6]; at 1.2 µM,-3%
same,growth inhibition,[6]; at 3.7 µM,-6%
same,growth inhibition,[6]; [17],-4%
same,growth inhibition,[6]; at 11.0 µM,-9%
same,growth inhibition,[6]; at 33.0 µM,13%
same,growth inhibition,[6]; [18],12%
same,growth inhibition,[6]; at 50.0 µM,34.7%
same,growth inhibition,[6]; at 100.0 µM,83% (active)
same,growth inhibition,[7]; at 1.2 µM,-2%
same,growth inhibition,[7]; at 3.7 µM,-1%
same,growth inhibition,[7]; at 11.0 µM,5%
same,growth inhibition,[7]; at 33.0 µM,27%
same,growth inhibition,[7]; at 100.0 µM,85% (active)
same,growth inhibition,[8]; [17],6%
same,growth inhibition,[8]; [18],25%
same,growth inhibition,[8]; at 50.0 µM,39%
same,growth inhibition,[9]; at 1.2 µM,1%
same,growth inhibition,[9]; at 3.7 µM,7%
same,growth inhibition,[9]; at 11.0 µM,7%
same,growth inhibition,[9]; at 33.0 µM,20%
same,growth inhibition,[9]; at 100.0 µM,74% (active)
same,growth inhibition,[10]; [17],-6%
same,growth inhibition,[10]; [18],16%
same,growth inhibition,[10]; at 50.0 µM,14.1%
same,growth inhibition,[11]; at 1.2 µM,-5%
same,growth inhibition,[11]; at 3.7 µM,-16%
same,growth inhibition,[11]; [17],-14%
same,growth inhibition,[11]; at 11.0 µM,6%
same,growth inhibition,[11]; at 33.0 µM,17%
same,growth inhibition,[11]; [18],15%
same,growth inhibition,[11]; at 50.0 µM,75% (active)
same,growth inhibition,[11]; at 100.0 µM,89% (active)
same,growth inhibition,[12]; at 1.2 µM,-3%
same,growth inhibition,[12]; at 3.7 µM,-3%
same,growth inhibition,[12]; at 11.0 µM,-1%
same,growth inhibition,[12]; at 33.0 µM,23%
same,growth inhibition,[12]; at 100.0 µM,94% (active)
same,growth inhibition,[13]; at 1.2 µM,-5%
same,growth inhibition,[13]; at 3.7 µM,-3%
same,growth inhibition,[13]; at 11.0 µM,-23%
same,growth inhibition,[13]; at 33.0 µM,13%
same,growth inhibition,[13]; at 100.0 µM,96% (active)
same,growth inhibition,[14]; at 1.2 µM,-3%
same,growth inhibition,[14]; at 3.7 µM,-6%
same,growth inhibition,[14]; at 11.0 µM,-2%
same,growth inhibition,[14]; at 33.0 µM,22%
same,growth inhibition,[14]; at 100.0 µM,91% (active)
same,growth inhibition,[15]; [17],-28%
same,growth inhibition,[15]; [18],46%
same,growth inhibition,[15]; at 50.0 µM,20.4%
same,growth inhibition,[16]; at 1.2 µM,-4%
same,growth inhibition,[16]; at 3.7 µM,-7%
same,growth inhibition,[16]; at 11.0 µM,-3%
same,growth inhibition,[16]; at 33.0 µM,14%
same,growth inhibition,[16]; at 100.0 µM,90% (active)
